Reference: PubChem BioAssay AID1159580 (chemical genetic matrix, 2015)
Hit rate of the full screen: of about 5,500 compounds, about 2,000 (36%) were called active. About 18% were inconclusive and are not listed. No stated cut-off is given here; in the data, active means normalized growth mostly below about 0.91 (no sharp cut-off); inconclusive means no clear call, values can overlap the other calls; inactive means mostly above about 0.92. Some of the results follow.

Assay: chemical genetic growth profiling, strain panel (AID 1159580);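 further: tested at 20 µM; growth read once vehicle control cultures reached saturation at 30 °C; 1 = growth at the plate median or of vehicle wells; lower values mean less growth of the strain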
Settings: growth OD

Measured: normalized growth

CCCN1C[C@H](CSC)C[C@@H]2c3cccc4[nH]cc(c34)C[C@H]21
inactive: S. cerevisiae deletion strains, locus YKL009W, strain mrt4, hits give low values 1.01 | S. cerevisiae deletion strains, locus YKL068W, hits give low values 1.02 | S. cerevisiae deletion strains, locus YKL085W, strain MDH1 (second series), hits give low values 1 | S. cerevisiae deletion strains, locus YKL085W, strain MDH1, hits give low values 1 | S. cerevisiae deletion strains, locus YKL160W, strain elf1, hits give low values 1.01 | S. cerevisiae deletion strains, locus YKL190W, strain CNB1, hits give low values 0.995 | S. cerevisiae deletion strains, locus YKR001C, strain vps1, hits give low values 1.02 | S. cerevisiae deletion strains, locus YKR026C, strain gcn3, hits give low values 1.02 | S. cerevisiae deletion strains, locus YKR091W, strain srl3, hits give low values 0.997 | S. cerevisiae deletion strains, locus YLL001W, strain dnm1, hits give low values 1 | S. cerevisiae deletion strains, locus YLL026W, hits give low values 1.01 | S. cerevisiae deletion strains, locus YLL041C, strain sdh2, hits give low values 0.995 | S. cerevisiae deletion strains, locus YLR027C, strain aat2, hits give low values 1 | S. cerevisiae deletion strains, locus YLR039C, strain RIC1, hits give low values 1.11 | S. cerevisiae deletion strains, locus YLR058C, strain SHM2, hits give low values 1.01 | S. cerevisiae deletion strains, locus YLR102C, strain apc9, hits give low values 1.03 | S. cerevisiae deletion strains, locus YLR113W, strain HOG1, hits give low values 1.06 | S. cerevisiae deletion strains, locus YLR221C, strain rsa3, hits give low values 1 | S. cerevisiae deletion strains, locus YLR258W, strain gsy2, hits give low values 1.01 | S. cerevisiae deletion strains, locus YLR262C, strain YPT6 (second series), hits give low values 1.07 | S. cerevisiae deletion strains, locus YLR262C, strain YPT6, hits give low values 1.09 | S. cerevisiae deletion strains, locus YLR268W, strain sec22, hits give low values 1 | S. cerevisiae deletion strains, locus YLR320W, strain mms22, hits give low values 0.984 | S. cerevisiae deletion strains, locus YLR330W, strain CHS5, hits give low values 0.999 | S. cerevisiae deletion strains, locus YLR342W, strain FKS1 (second series), hits give low values 1.01 | S. cerevisiae deletion strains, locus YLR342W, strain FKS1, hits give low values 1 | S. cerevisiae deletion strains, locus YLR357W, strain rsc2, hits give low values 0.982 | S. cerevisiae deletion strains, locus YLR370C, strain arc18, hits give low values 1.01 | S. cerevisiae deletion strains, locus YLR371W, strain rom2, hits give low values 1.02 | S. cerevisiae deletion strains, locus YLR384C, strain iki3, hits give low values 1 | S. cerevisiae deletion strains, locus YLR418C, strain cdc73, hits give low values 0.985 | S. cerevisiae deletion strains, locus YML016C, strain PPZ1, hits give low values 0.998 | S. cerevisiae deletion strains, locus YML032C, strain rad52, hits give low values 1.03 | S. cerevisiae deletion strains, locus YML120C, strain ndi1, hits give low values 1.02 | S. cerevisiae deletion strains, locus YML124C, strain tub3, hits give low values 1.02 | S. cerevisiae deletion strains, locus YMR058W, strain fet3, hits give low values 0.999 | S. cerevisiae deletion strains, locus YMR078C, strain ctf18, hits give low values 1.03 | S. cerevisiae deletion strains, locus YMR125W, strain sto1, hits give low values 1.02 | S. cerevisiae deletion strains, locus YMR129W, hits give low values 1.02 | S. cerevisiae deletion strains, locus YMR205C, strain PFK2, hits give low values 1.02 | S. cerevisiae deletion strains, locus YMR223W, strain ubp8, hits give low values 1.02 | S. cerevisiae deletion strains, locus YMR231W, strain pep5, hits give low values 1.02 | S. cerevisiae deletion strains, locus YMR263W, strain SAP30, hits give low values 0.979 | S. cerevisiae deletion strains, locus YMR307W, strain GAS1, hits give low values 1.03 | S. cerevisiae deletion strains, locus YNL067W, strain RPL9B, hits give low values 0.975 | S. cerevisiae deletion strains, locus YNL071W, strain lat1, hits give low values 1.02 | S. cerevisiae deletion strains, locus YNL128W, strain TEP1, hits give low values 0.984 | S. cerevisiae deletion strains, locus YNL153C, strain GIM3, hits give low values 0.983 | S. cerevisiae deletion strains, locus YNL183C, strain NPR1, hits give low values 0.991 | S. cerevisiae deletion strains, locus YNL209W, strain ssb2, hits give low values 1 | S. cerevisiae deletion strains, locus YNL233W, strain BNI4, hits give low values 0.981 | S. cerevisiae deletion strains, locus YNL248C, strain rpa49, hits give low values 0.945 | S. cerevisiae deletion strains, locus YNL250W, strain rad50, hits give low values 1 | S. cerevisiae deletion strains, locus YNL271C, strain bni1, hits give low values 1.02 | S. cerevisiae deletion strains, locus YNL298W, strain CLA4, hits give low values 1.02 | S. cerevisiae deletion strains, locus YNL307C, strain MCK1, hits give low values 1.03 | S. cerevisiae deletion strains, locus YNL322C, strain KRE1 (second series), hits give low values 1.01 | S. cerevisiae deletion strains, locus YNL322C, strain KRE1, hits give low values 1 | S. cerevisiae deletion strains, locus YNR049C, strain mso1, hits give low values 1.01 | S. cerevisiae deletion strains, locus YNR052C, strain pop2, hits give low values 1.02 | S. cerevisiae deletion strains, locus YOL006C, strain TOP1, hits give low values 0.966 | S. cerevisiae deletion strains, locus YOL012C, strain htz1 0.77 | S. cerevisiae deletion strains, locus YOL147C, strain pex11, hits give low values 1.02 | S. cerevisiae deletion strains, locus YOR001W, strain rrp6, hits give low values 0.983 | S. cerevisiae deletion strains, locus YOR061W, strain CKA2, hits give low values 0.992 | S. cerevisiae deletion strains, locus YOR069W, strain VPS5, hits give low values 0.989 | S. cerevisiae deletion strains, locus YOR070C, strain gyp1, hits give low values 0.997 | S. cerevisiae deletion strains, locus YOR080W, strain dia2, hits give low values 1.02 | S. cerevisiae deletion strains, locus YOR083W, strain WHI5, hits give low values 0.966 | S. cerevisiae deletion strains, locus YOR106W, strain vam3, hits give low values 1.01 | S. cerevisiae deletion strains, locus YOR136W, strain idh2, hits give low values 1.02 | S. cerevisiae deletion strains, locus YOR144C, strain elg1, hits give low values 1.01 | S. cerevisiae deletion strains, locus YOR184W, strain ser1, hits give low values 1.05 | S. cerevisiae deletion strains, locus YOR231W, strain MKK1, hits give low values 1.08 | S. cerevisiae deletion strains, locus YOR265W, strain rbl2, hits give low values 1.02 | S. cerevisiae deletion strains, locus YOR270C, strain vph1, hits give low values 1.07 | S. cerevisiae deletion strains, locus YOR290C, strain snf2, hits give low values 1 | S. cerevisiae deletion strains, locus YOR316C, strain cot1, hits give low values 1.02 | S. cerevisiae deletion strains, locus YPL051W, strain arl3, hits give low values 1.01 | S. cerevisiae deletion strains, locus YPL055C, strain LGE1, hits give low values 0.946 | S. cerevisiae deletion strains, locus YPL078C, strain atp4, hits give low values 1.01 | S. cerevisiae deletion strains, locus YPL106C, strain sse1, hits give low values 1.03 | S. cerevisiae deletion strains, locus YPL240C, strain hsp82, hits give low values 1.01 | S. cerevisiae deletion strains, locus YPL241C, strain CIN2, hits give low values 1.03 | S. cerevisiae deletion strains, locus YPL256C, strain CLN2, hits give low values 1.06 | S. cerevisiae deletion strains, locus YPR119W, strain clb2, hits give low values 1.02 | S. cerevisiae deletion strains, locus YPR141C, strain kar3, hits give low values 1.01 | S. cerevisiae deletion strains, locus YPR163C, strain tif3, hits give low values 1.02 | S. cerevisiae deletion strains, locus YPR167C, strain met16, hits give low values 1.02 | S. cerevisiae deletion strains, strain wtn01, hits give low values 0.995 | S. cerevisiae strains, strain wild type, hits give low values 0.997
